Results taken from PubChem BioAssay.
Active and inactive are the calls of the source.

Assays:
[1] = small molecules captured by biotinylated probe aFSTL3 – biochemical, small-molecule microarray, fluorescence 635/667, stem cell growth factor project, primary screen (AID 1064); conditions: higher = more signal;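 note: measures binding of the biotinylated anti-FSTL3 antibody to printed compounds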
[2] = binders from COS7 lysate, DM2A8 probe, primary screen, torsin A project, cell lysate, small-molecule microarray, fluorescence 635/667 (AID 1065); conditions: higher = more signal, COS7 lysate expressing mutant human TOR1A
[3] = small molecules captured by biotinylated probe aFGF2 – biochemical, small-molecule microarray, fluorescence 635/667, stem cell growth factor project, primary screen (AID 1067); conditions: higher = more signal;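 note: measures binding of biotinylated aFGF2 protein to printed compounds on slides; z-score merges feature fluorescence and signal-to-noise across triplicate slides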
[4] = small molecules captured by biotinylated probe aFGF10 – biochemical, small-molecule microarray, fluorescence 635/667, stem cell growth factor project, primary screen (AID 1071); conditions: higher = more signal;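 note: score merges 667 nm spot intensity and signal to noise from triplicate slides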
[5] = biological target: Neurogenic locus notch homolog protein 2 (Homo sapiens) (UniProt Q04721); assay: small molecules binding Notch2 protein – biochemical, small-molecule microarray, 635 nm fluorescence, stem cell growth factors, primary screen (AID 1073); conditions: higher = more signal
[6] = biological target: Pro-neuregulin-1, membrane-bound isoform (Homo sapiens) (UniProt Q02297); assay: small molecules binding neuregulin-1 protein – biochemical, small-molecule microarray, fluorescence 635/667, psychiatric disease protein project, primary screen (AID 1075); conditions: NRG1 binding, 635 nm fluorescence, higher = more signal;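 note: score combines 667 nm spot fluorescence with signal to noise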
[7] = system: Neuregulin-1 EGF-like domain; assay: small molecules binding NRG1 EGF domain – biochemical, small-molecule microarray, 635 nm fluorescence, primary screen (AID 1081); conditions: higher = more signal;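 note: binding of the protein to compounds printed on small-molecule microarray slides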
[8] = FRG1 expression reporter modulators in myotubes – cell-based, C2C12 myotubes, firefly/Renilla luciferase, luminescence, FRG1 inhibition for FSHD, primary screen (AID 1084); conditions: FRG1 promoter luciferase, higher = more signal, called active from +8 up or from −8 down
[9] = small molecules captured by biotinylated probe aFST – biochemical, small-molecule microarray, fluorescence 635/667, stem cell growth factor project, primary screen (AID 1086); conditions: higher = more signal;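 note: score merges 667 nm fluorescence with signal-to-noise of each printed compound spot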
[10] = binders of probe aHhip on microarray, primary screen, stem cell growth factor project, biochemical, small-molecule microarray, fluorescence 635/667 (AID 1087); conditions: higher = more signal;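 note: score merges spot fluorescence at 667nm with spot signal to noise ratio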
[11] = system: PRMT1 (protein arginine N-methyltransferase 1); assay: small molecules binding arginine methyltransferase PRMT1 – biochemical, small-molecule microarray, 635 nm fluorescence, primary screen (AID 1088); conditions: higher = more signal;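 note: binding of Prmt1 protein to compounds spotted on small-molecule microarray slides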
[12] = growth effects on S. cerevisiae YJM789 – YJM789 clinical isolate, OD600, 24 h, basal, primary screen (AID 1089); conditions: higher = more signal, called active from +8 up or from −8 down;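 note: growth of clinical yeast isolate S. cerevisiae YJM 789 seeded 1000 cells per well; test concentration not given here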
[13] = S. pombe growth modifiers, basal conditions – strain 972, OD600, 24 h, no modulator, primary screen (AID 1090);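 note: basal condition with compound alone and no growth modifier present; test concentration not given here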; conditions: S. pombe 972 growth, higher = more signal, called active from +8 up or from −8 down
[14] = budding yeast growth modifiers under rapamycin – strain BY4716, OD600, 96 h, primary screen (AID 1091); note: test concentration not given here; conditions: S. cerevisiae BY4716 + rapamycin, higher = more signal, called active from +8 up or from −8 down
[15] = biological target: Torsin-1A-interacting protein 2 (Homo sapiens) (UniProt Q8NFQ8); assay: small molecules binding lysate-expressed LULL1 – cell lysate, human LULL1 lysate, 635/667 nm fluorescence, primary screen (AID 1092); conditions: small-molecule microarray, hLULL1 lysate binding, 635 nm fluorescence; higher = more signal;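 note: probe is lysate of COS7 cells overexpressing human LULL1; score merges per-feature 667 nm fluorescence with signal-to-noise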
[16] = optical density change of DRC41 E. coli – strain DRC41, OD650, 24 h, E. coli filamentation project, primary screen (AID 1093);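 note: MC1000 strain lacking acrAB efflux and sulA so SOS filamentation is blocked; test concentration not given here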; conditions: E. coli DRC41 growth, higher = more signal, called active from +8 up or from −8 down
[17] = probe aLefty2 binding to arrayed compounds – biochemical, biotinylated probe, 635/667 nm fluorescence, primary screen (AID 1094); conditions: small-molecule microarray, higher = more signal;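 note: score merges spot fluorescence near 667 nm with spot signal-to-noise ratio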
[18] = system: Noggin (protein binding on small-molecule microarray); assay: small molecules binding Noggin protein – biochemical, 635/667 nm fluorescence, primary screen (AID 1095); conditions: 635 nm fluorescence, higher = more signal;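 note: score merges 667 nm feature fluorescence with signal to noise over triplicate slides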
[19] = biological target: Neurogenic locus notch homolog protein 3 (Homo sapiens) (UniProt Q9UM47); assay: small molecules binding NOTCH3 protein – biochemical, 635/667 nm fluorescence, primary screen (AID 1096); conditions: small-molecule microarray, 635 nm fluorescence, higher = more signal
[20] = probe aEGFR binding to arrayed compounds – biochemical, biotinylated probe, 635/667 nm fluorescence, primary screen (AID 1097); conditions: small-molecule microarray, higher = more signal;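 note: probe is a biotinylated anti-EGFR antibody binding compounds printed on slides; score combines fluorescence near 667 nm and signal to noise of each spot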

Chain of Torsin-1A-interacting protein 2 (Homo sapiens) (Q8NFQ8 whole entry, looked up): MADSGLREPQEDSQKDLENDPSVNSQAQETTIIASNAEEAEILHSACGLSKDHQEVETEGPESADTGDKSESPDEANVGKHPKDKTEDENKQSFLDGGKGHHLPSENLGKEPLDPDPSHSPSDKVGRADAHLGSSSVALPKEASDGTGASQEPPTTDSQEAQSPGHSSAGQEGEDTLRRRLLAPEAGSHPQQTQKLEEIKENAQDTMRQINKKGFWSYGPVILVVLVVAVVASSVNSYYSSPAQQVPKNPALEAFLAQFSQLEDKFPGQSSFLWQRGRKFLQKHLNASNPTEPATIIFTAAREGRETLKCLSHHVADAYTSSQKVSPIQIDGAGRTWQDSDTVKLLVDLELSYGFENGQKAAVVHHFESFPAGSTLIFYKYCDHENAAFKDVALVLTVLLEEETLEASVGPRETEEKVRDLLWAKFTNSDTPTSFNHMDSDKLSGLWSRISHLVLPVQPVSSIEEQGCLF
Chain of Neurogenic locus notch homolog protein 3 (Homo sapiens) (Q9UM47 whole entry, looked up): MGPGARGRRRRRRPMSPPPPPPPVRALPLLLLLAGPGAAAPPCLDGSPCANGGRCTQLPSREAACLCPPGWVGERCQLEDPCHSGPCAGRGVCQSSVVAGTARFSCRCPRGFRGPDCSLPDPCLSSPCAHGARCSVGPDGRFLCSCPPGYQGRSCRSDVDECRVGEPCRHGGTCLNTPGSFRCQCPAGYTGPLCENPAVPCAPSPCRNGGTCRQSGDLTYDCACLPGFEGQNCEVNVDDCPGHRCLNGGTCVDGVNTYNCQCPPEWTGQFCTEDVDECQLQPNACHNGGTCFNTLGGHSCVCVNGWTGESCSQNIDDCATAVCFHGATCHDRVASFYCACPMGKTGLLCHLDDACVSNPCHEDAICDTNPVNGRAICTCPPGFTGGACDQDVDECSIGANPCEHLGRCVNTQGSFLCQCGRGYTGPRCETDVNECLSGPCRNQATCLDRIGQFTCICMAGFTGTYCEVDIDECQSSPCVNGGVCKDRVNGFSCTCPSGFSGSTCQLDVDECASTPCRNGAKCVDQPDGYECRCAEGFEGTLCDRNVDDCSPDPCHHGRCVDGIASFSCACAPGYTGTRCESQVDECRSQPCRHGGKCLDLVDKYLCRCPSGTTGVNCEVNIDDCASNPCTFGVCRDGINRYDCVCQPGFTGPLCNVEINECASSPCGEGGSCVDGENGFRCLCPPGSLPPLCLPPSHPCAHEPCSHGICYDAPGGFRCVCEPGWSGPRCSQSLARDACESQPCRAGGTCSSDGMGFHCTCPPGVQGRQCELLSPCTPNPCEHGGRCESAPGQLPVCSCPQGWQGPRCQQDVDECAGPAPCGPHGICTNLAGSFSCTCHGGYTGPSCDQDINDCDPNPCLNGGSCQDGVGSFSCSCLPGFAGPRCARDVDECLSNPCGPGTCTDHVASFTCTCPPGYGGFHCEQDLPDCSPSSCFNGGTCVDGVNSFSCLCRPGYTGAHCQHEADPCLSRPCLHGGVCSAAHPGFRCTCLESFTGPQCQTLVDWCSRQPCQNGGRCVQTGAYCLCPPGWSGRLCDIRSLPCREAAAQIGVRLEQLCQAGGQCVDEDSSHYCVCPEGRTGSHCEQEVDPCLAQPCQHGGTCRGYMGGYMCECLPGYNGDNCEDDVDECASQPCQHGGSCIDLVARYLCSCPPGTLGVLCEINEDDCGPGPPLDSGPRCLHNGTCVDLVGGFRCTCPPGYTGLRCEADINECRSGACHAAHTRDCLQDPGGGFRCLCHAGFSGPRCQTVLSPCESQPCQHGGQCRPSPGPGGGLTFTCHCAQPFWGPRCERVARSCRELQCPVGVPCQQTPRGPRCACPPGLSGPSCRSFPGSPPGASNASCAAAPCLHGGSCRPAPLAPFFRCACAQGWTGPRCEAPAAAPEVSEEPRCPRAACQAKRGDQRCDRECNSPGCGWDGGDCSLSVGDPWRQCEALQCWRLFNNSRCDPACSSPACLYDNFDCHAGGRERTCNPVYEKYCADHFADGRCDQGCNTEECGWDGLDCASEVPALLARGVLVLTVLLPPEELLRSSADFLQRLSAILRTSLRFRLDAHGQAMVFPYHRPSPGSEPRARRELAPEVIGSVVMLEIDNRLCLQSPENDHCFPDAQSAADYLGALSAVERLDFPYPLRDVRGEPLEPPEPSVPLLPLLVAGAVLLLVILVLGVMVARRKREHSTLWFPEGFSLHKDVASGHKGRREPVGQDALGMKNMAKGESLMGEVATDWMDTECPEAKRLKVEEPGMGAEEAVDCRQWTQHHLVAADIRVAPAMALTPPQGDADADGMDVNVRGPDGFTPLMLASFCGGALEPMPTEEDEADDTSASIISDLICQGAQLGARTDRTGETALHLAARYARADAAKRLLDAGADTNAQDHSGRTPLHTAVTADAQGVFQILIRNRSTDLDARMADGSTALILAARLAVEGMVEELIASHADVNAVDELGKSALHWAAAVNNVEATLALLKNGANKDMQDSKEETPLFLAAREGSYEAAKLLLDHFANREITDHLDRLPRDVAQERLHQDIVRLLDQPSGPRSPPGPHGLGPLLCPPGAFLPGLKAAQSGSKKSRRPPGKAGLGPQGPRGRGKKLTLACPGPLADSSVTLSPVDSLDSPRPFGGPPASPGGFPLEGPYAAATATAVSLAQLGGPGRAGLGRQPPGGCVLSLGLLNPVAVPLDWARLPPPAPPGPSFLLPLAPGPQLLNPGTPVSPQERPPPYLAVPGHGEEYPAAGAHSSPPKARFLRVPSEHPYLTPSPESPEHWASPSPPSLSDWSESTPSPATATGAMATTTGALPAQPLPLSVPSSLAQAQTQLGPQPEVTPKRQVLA
Chain of Pro-neuregulin-1, membrane-bound isoform (Homo sapiens) (Q02297 whole entry, looked up, the tested form may be a part, canonical isoform): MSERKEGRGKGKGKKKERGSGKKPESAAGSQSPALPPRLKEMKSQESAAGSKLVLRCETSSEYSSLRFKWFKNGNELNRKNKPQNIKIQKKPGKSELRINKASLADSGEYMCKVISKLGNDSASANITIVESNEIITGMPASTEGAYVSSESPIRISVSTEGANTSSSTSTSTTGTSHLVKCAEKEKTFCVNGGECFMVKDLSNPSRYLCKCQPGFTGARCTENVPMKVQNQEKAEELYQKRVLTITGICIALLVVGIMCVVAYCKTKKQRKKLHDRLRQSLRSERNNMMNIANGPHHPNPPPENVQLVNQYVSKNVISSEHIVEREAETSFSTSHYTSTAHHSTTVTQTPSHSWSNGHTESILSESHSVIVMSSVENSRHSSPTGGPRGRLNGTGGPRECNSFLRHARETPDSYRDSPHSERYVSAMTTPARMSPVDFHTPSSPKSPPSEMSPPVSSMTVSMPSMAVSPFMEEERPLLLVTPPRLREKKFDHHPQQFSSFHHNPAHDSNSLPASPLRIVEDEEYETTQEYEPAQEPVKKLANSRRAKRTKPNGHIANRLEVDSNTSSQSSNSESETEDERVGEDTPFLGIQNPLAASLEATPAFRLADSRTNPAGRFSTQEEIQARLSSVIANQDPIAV

SMILES | composite z-score [1] | composite z-score [2] | composite z-score [3] | composite z-score [4] | composite z-score [5] | composite z-score [6] | composite z-score [7] | z-score [8] | composite z-score [9] | composite z-score [10] | composite z-score [11] | z-score [12] | z-score [13] | z-score [14] | composite z-score [15] | z-score [16] | composite z-score [17] | composite z-score [18] | composite z-score [19] | composite z-score [20]
COCCOC(=O)N1C(=O)[C@@]2(c3cc(C#CCC(C(=O)OC)C(=O)OC)ccc31)[C@H](c1ccc(OCCO)cc1)N1[C@H](c3ccccc3)[C@H](c3ccccc3)OC(=O)[C@H]1[C@@H]2C(=O)N1CCCCCCC1 | 3.74 | 1.64 | 0.671 | 0.304 | 1.37 | 0.812 | 1.3 | 0.562 (inactive) | 3.32 | 3.43 | 1.56 | 1.9 (inactive) | 0.911 (inactive) | 3.67 (inactive) | 3.6 | 1.43 (inactive) | 1.68 | 1.43 | 1.06 | 1.03
NC(=O)N1C(=O)C2C(C1=O)C1C=C(CCCO)C2C(c2ccc(CN3CCCC3)cc2)N1Cc1cccc(OC(F)(F)F)c1 (stereo not given) | -0.0367 | 0.145 | 0.028 | 0.173 | 0.185 | -0.299 | 1.03 | -0.0987 (inactive) | 0.0635 | -0.0296 | 1.33 | -1.11 (inactive) | -2.67 (inactive) | -2.1 (inactive) | 1.28 | 0.489 (inactive) | 0.0472 | 0.623 | 0.0057 | -0.0286
[N-]=[N+]=NCc1ccccc1C[C@]1(C(=O)O)COC(c2ccc(OCCCO)cc2)=N1 | 0.895 | -0.167 | -0.0213 | -0.461 | -0.664 | 1.57 | 0.0238 | 0.277 (inactive) | 0.0273 | 0.2 | -0.486 | 0.493 (inactive) | 0.612 (inactive) | -0.0738 (inactive) | -0.0986 | 0.398 (inactive) | -0.0252 | -0.389 | -0.614 | -0.0702
COCCOC(=O)N1C(=O)[C@@]2(c3cc(C#CC4=CCCCC4)ccc31)[C@H](c1ccc(OCCO)cc1)N1[C@H](c3ccccc3)[C@H](c3ccccc3)OC(=O)[C@H]1[C@@H]2C(=O)N1CCCCCCC1 | 2.32 | 0.945 | 0.303 | 0.474 | 1.37 | 1.07 | 1.13 | -1.62 (inactive) | 2.12 | 1.9 | 1.54 | -1.06 (inactive) | -0.301 (inactive) | 1.89 (inactive) | 2.96 | 3.25 (inactive) | 1.18 | 1.21 | 1.07 | 0.604
COc1ccc(CCNC(=O)[C@@]2(Sc3ccc(C)cc3)CC(=O)N(Cc3cc(C(F)(F)F)cc(C(F)(F)F)c3)[C@@H]2c2ccc(CO)cc2)cc1 | 0.575 | -0.748 | -0.188 | -0.498 | -1.79 | -0.854 | -0.637 | 0.522 (inactive) | -0.498 | 0.132 | -0.772 | -1.11 (inactive) | -0.912 (inactive) | -0.683 (inactive) | 0.92 | -0.466 (inactive) | 0.344 | -1.69 | -1.26 | -0.213
